Experimental findings from the supplement of paper PMC6555819 are described below.

The test has as its system PXR:RXRa (NR concentration 270 nM, RXRa partner concentration 90 nM). The test can be described thus: PBM binding z-score (relative to random genomic background probes); higher = stronger binding; sequences stand for … in GC…GCGATTGACAGCGTAGAATGAAGG
In a few lines:
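Binding z-scores take random background probes as their reference. They come from custom Agilent 4×180K protein-binding microarrays incubated 1 h with ligand-free nuclear receptor dimers, with antibodies against each partner (one per run) detecting binding. Scanned fluorescence was regression-normalized.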
With GATACAGGGTCAGCTAGAGTCCAGAGTATGGAAA, the PBM binding z-score is 4.14. With AGGATGAGGTTAAGATCAGGGAAACAGAATACAT the figure was 1.56; with CCGAGTAGGTTATGGGGCATTCGGGCAACGGTGA, 0.00674.

The sequence TCATAAAGGTAAACAGGTGAAAGTCCGTAAGTTA yielded a PBM binding z-score of 1.22. On to ACAGACAGGGGAGTGAAGGTAACTCAGCTGGACG, for which the PBM binding z-score was -0.136. Then CATACAGGGTCAGCTAGGCGAGAGTAGGGACGGC, with 1.83; and GCGACTGGGGCAAATCAGGTTACCATAAGGTTGG, with 1.1; and ACTAGCAGGCCAAGTTTGGTTCACTCAAACAAAG, with 0.287. Then CCTAGTTTGTCAAGGTCACACACGCTATAGGTAC, with 4.71.

For CCTACTGGGCCAAAAGTCATTGATTCCAATGCTC, the PBM binding z-score is -0.153. Then TCTAGTTGGGCAAAGGTCACACACTCGAAATGCG, with 5.64. With TCTCGGAGGACACGAAGCTCAGAGCTTTCCAGAG the figure was -0.254. Sequence ATCTCTAGGTAACCAAGTTCAATGAATGCCGAAC registered a PBM binding z-score of 2.72.

Regarding ACTATTAGTTGACTTAGTGCAACCGATACGACGC, the PBM binding z-score was found to be 0.283. With CTCGACAGGTCGTGCTCAGGTGAGTATACCAAAC the figure was 0.437; with TCTTGTAAATCAGCAGGTTAAGAAAGCTGGCCAA, 0.477.

In turn, CCGACTGGGGCAGAAAGGTTAACATACCATCCGG yielded a PBM binding z-score of 1.19. Then CCTACTGGGCCATTCAGAGGTCTTTGATCATATG, with -0.375; and CCTCGGAGGACCACAGGAGGTCAGAGCTGCCAGA, with 2.22. Then ATCTCTAGGTAAAGAGAGTTCAGTGAATGCAAAT, with 3.71. With TCTTGGAGATCAACAGGAGGTTAAGAAAGATCGA the figure was 1.09; with CCTCGGAGGAAAGAAGGTCAGAGCTGTCCGCTTT, 1.16; with CCTCGGAGGACATAAGGTCAGAGCTGTCCGCTTT, 2.42. In the case of CGTCAAAGTTCAAGGTAAGGTAACAGAAAGCAGC, the PBM binding z-score turned out to be 4.03. Then TTACCAAGGTGAAGGTCGTTGTTCCCTCTGTAGA, with 1.47. Turning to CAGCCTAGGTCAGGGCCAGTTTAGGAGGAACGTT, the PBM binding z-score came to 1.03. As to ATGTCTAGGTAACAAGTTCAGTGAAAGAGAGGAC, the PBM binding z-score was 1.69. Then GGAACGAGGGAATTCGAGTTGATAGCATGGCGAT, with -0.165.

Take CCTCGGAGGACAACAGGCGGTCAGAGCTGCCAGA: the PBM binding z-score was -0.464. With CCTCGCAGGACAGAAGGTCAGAGCTGTCCGCTTT the figure was 1.35; with GCTATTAGTTGAAAGGGCAAGCGAATGATTCTCG, 0.469; with CCTAGCAGGCCAGGGTCACTCAAGCATTTCGCTT, 2.63.

CGTCCTAGGTCAATGCTAGGTCAGTGAAAGCATT yielded a PBM binding z-score of 2.57. Then CCTACAGGGTCAGCTAGGCCAGAGTAGGGACGGC, with 1.92; and TGAATGAGGTTATAAGATCATGGAACGTTGCAAA, with 1.1; and CCTTACGGGTCAAGGTTATAGCACGGGTGGTACG, with 3.2. Then ACAGACATGTGAGTGAAGGTAACTCAGCTGGACG, with -0.554. With TCTTGTAGATCAACAGGAAGTTAAGAAAGATCGA the figure was -0.183; with TCACGGAGGACACGAAGGTCAGAGCTTTCCAGAG, 1.98. With GCTAGTTGGTCAGTAAAAGGTTACACACCGGTCG, the PBM binding z-score worked out at 1.42.
